# Screening data from PubChem BioAssay.
# In the library only some 3.5% were active in any assay of this set; here they are far more common.
# Rv3671c inh = inhibitors of M. tuberculosis serine protease Rv3671c; inhibition, % at 5.96 µM; actives 0.048% (n = 320,000); AID 2606; in the data active = inhibition above about 38%;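 also: extracellular domain of Rv3671c used as enzyme; 0% = enzyme with DMSO and 100% = no enzyme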
# Mtb UGM inh = Mtb UDP-galactopyranose mutase inhibition | inhibition, % at 10 µM | AID 504406 | purified UGM, fluorescence polarization probe displacement | actives 0.06% (n = 320,000); in the data active = inhibition above about 10%, passing the limit was not always enough
# Mtb FBA inh = inhibits M. tuberculosis FBA enzyme; P9WQA3; purified M. tuberculosis FBA, fluorescence read-out; inhibition, % at 1 µM; actives 2.3% (n = 360,000);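 also: 0% = vehicle and 100% = reference inhibitor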
# Target sequence (P9WQA3 whole entry, looked up): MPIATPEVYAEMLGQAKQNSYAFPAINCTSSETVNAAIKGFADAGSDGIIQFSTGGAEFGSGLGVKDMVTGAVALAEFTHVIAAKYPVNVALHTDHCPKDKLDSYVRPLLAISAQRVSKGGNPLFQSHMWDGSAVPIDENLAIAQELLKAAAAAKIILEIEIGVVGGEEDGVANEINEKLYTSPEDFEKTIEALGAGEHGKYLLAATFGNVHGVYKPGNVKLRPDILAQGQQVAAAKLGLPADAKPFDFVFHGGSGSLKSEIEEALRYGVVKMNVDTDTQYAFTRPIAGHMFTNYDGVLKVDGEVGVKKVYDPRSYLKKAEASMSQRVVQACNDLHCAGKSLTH
# GDH-TPI counter-1 = inhibits GDH-TPI coupling enzymes, artifact for Mtb FBA screen; actives 1.2% (n = 360,000); GDH-TPI coupled enzyme counterscreen, NADH absorbance; inhibition, % at 4.8 µM; AID 588335; in the data active = inhibition above about 30%;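 also: 0% = DMSO wells and 100% = wells lacking the enzyme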
# Mtb FBA inh conf = Mtb FBA inhibition, confirmed; actives 78% (n = 5,600); purified M. tuberculosis FBA, fluorescence read-out; shares compounds with Mtb FBA inh; AID 651616; inhibition, % at 1 µM;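 also: 0% = vehicle wells and 100% = reference inhibitor wells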
# GDH-TPI counter-2 = inhibits GDH-TPI coupling enzymes, flagging Mtb FBA hits | shares compounds with Mtb FBA inh | GDH-TPI coupled enzyme counterscreen, fluorescence | inhibition, % at 1 µM | actives 81% (n = 5,600) | AID 652141; in the data active = inhibition above about 10%
# The depositor's hits bear a star; . = no result shown; + = active, no number. Rule as the data show it, unless noted: active = inhibition above about 27%; inactive = the rest.
SMILES,Rv3671c inh,Mtb UGM inh,Mtb FBA inh,GDH-TPI counter-1,Mtb FBA inh conf,GDH-TPI counter-2
Cc1cccc2cc(C#N)c(NCCNS(=O)(=O)c3ccccc3)nc12,-14.8,-4.5,12.9,-3.1,.,.
CCOc1ccccc1C(=O)NC(C(=O)N(C)c1c(N)n(Cc2ccccc2)c(=O)[nH]c1=O)C(C)C (configuration not stated),.,.,4.2,1.8,.,.
Cc1ccc(S(=O)(=O)N2CCCCC2)cc1NCC(=O)Nc1ccc(Br)cc1F,.,.,-3.6,0.9,.,.
Nc1ncc2c(n1)-c1ccoc1CC2,-1.8,1.9,36.4*,18.9,124.8*,103.4*
O=C(O)c1cc(-c2cccc3ccccc23)nc2ccccc12,-5.2,4.0,11.3,0.0,.,.
CN(C)c1ccc(/C=N/N=C(N)N)cc1[N+](=O)[O-],-4.2,-0.5,79.6*,30.0,197.9*,132.2*
COc1ccc(-c2coc3cc(O)ccc3c2=O)cc1OC,-2.5,0.3,17.2,21.0,.,.
CC(Oc1ccc2c3c(c(=O)oc2c1)CCCC3)C(=O)NCc1ccccn1 (configuration not stated),-3.1,0.7,79.5*,12.0,31.4*,16.1*
COc1cc(C(=O)NCCC2=CCCCC2)cc(OC)c1OC,-3.8,-1.0,0.8,-0.6,.,.
CCc1cc(=O)oc2cc(OS(C)(=O)=O)ccc12,3.8,-0.6,23.6,4.6,.,.
CCOC(=O)c1ccc(Oc2coc3cc(O)ccc3c2=O)cc1,-8.4,4.0,27.9*,7.4,160.8*,122.8*
COc1ccc(NC(=O)CN2CCCCCC2)cc1OC,-6.3,-4.1,0.9,-2.3,.,.
CN(C)CCCNC(=O)C[C@H]1C[C@H](C(=O)N2CCOCC2)[C@@]2(C)c3[nH]c4cc(-c5ccco5)ccc4c3CCN2C1=O,.,.,33.1*,12.5,135.4*,109.7*
Cc1ccn2c(=O)nc(SCC(=O)N3CCCC3)nc2c1,3.5,.,2.2,5.2,.,.
CN1CN(C)c2cccc3cccc1c23,5.9,-1.6,97.9*,15.7,47.7*,39.8*
COc1ccc(C(=O)/C=C/Nc2ccc(S(=O)(=O)Nc3nc(C)cc(C)n3)cc2)cc1OC,-7.3,-0.9,3.6,22.2,.,.
Cc1c(OCC(=O)NCC(O)c2ccccc2)ccc2c3c(c(=O)oc12)CCC3 (configuration not stated),-8.3,-1.9,14.9,7.4,.,.
Cc1ccc(NC(=O)c2cc(F)c(F)cc2Cl)nc1,6.2,0.3,82.2*,-0.6,135.9*,124.5*
N#Cc1cc2c(ccc3ccccc32)oc1=O,-3.3,-0.9,73.1*,1.0,168.1*,140.7*
CCCCN(C=O)c1c(CC)nc2c(OCCOc3ccccc3)cccn12,.,.,3.9,16.4,.,.
O=C(C1CCC(=O)N(C2CC2)C1)N1CCN(c2cccc(Cl)c2)CC1 (configuration not stated),.,0.2,0.5,-3.5,.,.
Cc1cc(-c2ccccc2)n2nc(N)nc2n1,-6.5,0.5,33.6*,2.4,97.5*,76.1*
O=c1c2ccccc2nc2n1CCN2Cc1ccc(Cl)cc1,-1.3,-0.5,33.7*,9.9,191.8*,169.7*
Cc1cc(NC(=O)NCc2ccccc2)c(=O)n(Cc2ccc(F)cc2)c1,0.7,-0.5,27.6*,14.5,97.8*,82.6*
CCN1CCN(C(=O)c2ccc(N3CC4CC(C3)c3cccc(=O)n3C4)c([N+](=O)[O-])c2)CC1 (configuration not stated),6.5,1.0,0.6,-6.9,.,.
SMILES,Rv3671c inh,Mtb UGM inh,Mtb FBA inh,GDH-TPI counter-1,Mtb FBA inh conf,GDH-TPI counter-2
Cc1c(O)ccc2c(CN3CCN(Cc4ccccc4)CC3)cc(=O)oc12,2.0,0.4,35.9*,4.0,+,+
CCOC(=O)C1=C(CSc2nc(-c3ccccc3)ccc2C#N)OC(N)=C(C#N)C1c1ccc(OC)cc1 (configuration not stated),-55.5,1.0,74.4*,14.6,111.6*,92.6*
Cc1onc(-c2ccccc2)c1C(=O)Nc1nnc(-c2ccncc2)s1,4.3,0.7,45.9*,56.7*,66.8*,55.3*
CSc1ccc(/C=C/C(=O)N2CCCN(C)CC2)cc1,4.6,-1.3,32.3*,17.9,52.3*,44.9*
CCCCc1cc(=O)oc2cc(C)cc(OCC(=O)NCc3ccncc3)c12,-10.2,0.1,81.1*,6.6,139.1*,108.1*
CNC(=O)c1ccc(-c2ccc(F)cc2)s1,-6.9,-2.6,40.6*,6.0,115.3*,95.2*
CCCc1cc(=O)oc2c(C)c(OCc3nn[nH]n3)ccc12,4.9,-2.2,50.2*,14.2,3.1,-1.0
Cc1cc(=O)oc2cc(OCC(=O)OCC(=O)Nc3c(C)n(C)n(-c4ccccc4)c3=O)ccc12,3.9,0.3,2.8,-1.0,.,.
CCn1c(-c2cc(-c3ccc(OC(C)C)cc3)nc3ccccc23)n[nH]c1=S,-6.3,-0.6,82.7*,16.3,-0.9,0.3
Cc1ccc(N(CC(=O)NCCc2ccccc2)C(=O)CCC(=O)Nc2cc(C)ccn2)cc1,-8.1,-3.2,1.6,-7.8,.,.
Cc1cc2c(c(=O)n1CC1CCCO1)C(c1ccco1)C(C#N)=C(N)O2 (configuration not stated),-6.0,-3.8,31.6*,12.2,40.8*,37.9*
COc1ccc(/C(O)=C2/C(=O)C(=O)N(CCN3CCOCC3)C2c2cccnc2)cc1OC (configuration not stated),-8.7,.,-1.9,10.1,.,.
Nc1ccc2nc(-c3cccc(-c4nc5ccc(N)cc5[nH]4)c3)[nH]c2c1,24.7,-0.8,0.1,27.2,.,.
Cc1c(OCC(=O)NC2CC(C)(C)NC(C)(C)C2)ccc2c3c(c(=O)oc12)CCC3,-3.5,1.0,31.7*,13.9,43.5*,34.7*
C/C(=N/O)c1ccc(Oc2cnccn2)cc1,-5.7,-2.6,1.1,-1.9,.,.
CCn1c(=O)c2cc(C(=O)NCC(OC)OC)sc2c2ccccc21,-5.9,3.1,61.2*,15.8,+,179.2*
COCCNC(=S)N/N=C/c1ccc(N2CCOCC2)cc1,2.2,-4.1,46.1*,31.1*,+,+
c1ccc2c(NCCc3c[nH]c4ccccc34)c3ccccc3nc2c1,1.1,0.5,39.3*,10.8,116.3*,94.8*
Cc1nnn(-c2nonc2N)c1C(=O)NNC(=O)c1ccc(Cl)c(Cl)c1,-2.3,-0.6,-8.4,-1.6,.,.
COc1ccccc1-c1cc2nc(C)c(CCC(=O)NCc3ccc(F)cc3)c(C)n2n1,-8.1,1.5,13.2,13.8,.,.
CCCc1cc(=O)oc2cc(C)cc(OCC(=O)NCc3ccccn3)c12,3.9,0.2,54.8*,5.6,28.5*,32.3*
CCN(CC)CCCNC(=O)c1cn(CC(C)C)c(=O)c2c1c1ccccc1n2C,-0.4,-2.8,34.9*,7.1,104.8*,95.2*
CCC(=O)Nc1nnc(-c2ccncc2)s1,2.5,-1.8,42.5*,-3.2,100.0*,88.8*
